The values below come from PubChem BioAssay (NCATS).

The test concerns the target Calcium and integrin-binding protein 1 (Homo sapiens) (UniProt Q99828). The experiment in a line: Primary qHTS for Identification of Calcium Integrin Binding Protein 1 (CIB1) Competitor (AID 1508620).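 Note: GST tagged CIB1 binding a fluorescein labelled alphaIIb integrin peptide tracer; top concentration of the series differs between compounds.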 Summed up: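 Fluorescence polarization competition: CIB1-GST (1 uM final) preincubated with compound 15 min at room temperature, then FITC-labeled alphaIIb peptide (100 nM final) added for another 15 min. Polarization read at Ex 480/Em 540.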
Background: In qHTS, concentration-response curves come from the screen itself.

Records with an inconclusive call do not appear. Where a call stands in place of a potency, no number is given. Unmarked numbers belong to inactive results. Active and inactive are the calls of the source. Calls come from the whole dose curve; as a rule, active = well fitted inhibition curve with a large enough effect; inconclusive = small, poorly fitted or top-dose-only effect; inactive = flat fitted curve, though single readings scatter.

Chain of Calcium and integrin-binding protein 1 (Homo sapiens) (Q99828 whole entry, looked up): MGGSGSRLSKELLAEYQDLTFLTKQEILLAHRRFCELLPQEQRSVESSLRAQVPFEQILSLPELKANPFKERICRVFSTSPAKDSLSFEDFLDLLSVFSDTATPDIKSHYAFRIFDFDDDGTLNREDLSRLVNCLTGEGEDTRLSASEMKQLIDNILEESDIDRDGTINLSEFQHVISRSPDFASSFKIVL

Consider `CC(=O)OC1C(CO)OC(O[C@H]2[C@H](OC(=O)[C@]34CCC(C)(C)C[C@H]3C3=CCC5[C@@]6(C)CC[C@H](O[C@@H]7O[C@H](C(=O)O)[C@@H](O)[C@H](O[C@@H]8OC[C@@H](O)[C@H](O)[C@H]8O)[C@H]7O[C@@H]7O[C@H](CO)[C@H](O)[C@H](O)[C@H]7O)[C@@](C)(C=O)C6CC[C@@]5(C)[C@]3(C)C[C@H]4O)O[C@H](C)[C@H](OC3OC(C)C(OC4OCC(O)C(O)C4O)C(O)C3O)[C@@H]2O)C(O)C1O` (some centres not stated), for which the activity change, negative = inhibition was 4.08% [at 12.4 µM].

As for `CC1(C)CC[C@]2(C(=O)O[C@@H]3O[C@H](CO)[C@@H](O)[C@H](O)[C@H]3O)[C@H](O)C[C@]3(C)C(=CCC4[C@@]5(C)CC[C@H](O[C@@H]6OC[C@@H](O)[C@H](O)[C@H]6O)[C@@](C)(C(=O)O)C5CC[C@]43C)[C@@H]2C1` (some centres not stated), the Potency result was “inactive”.

Consider `COC(=O)c1[nH]c(=O)c2ccccc2c1-c1ccc[nH]1`, for which the Potency entry was “inactive”.

As to `C=C(C)[C@@H]1CC[C@]2(C(=O)O)CC[C@]3(C)[C@H](CCC4[C@@]5(C)CCC(=O)C(C)(C)C5C(O)C[C@]43C)C12` (some centres not stated), the Potency result is “inactive”.

Consider `C=C(C)C1Cc2c(ccc3c2OCC(c2ccc(O)cc2O)C3)O1` (configuration not stated), for which the Potency result is “inactive”.

For `CC1(C)CC[C@]2(C(=O)O)CC[C@]3(C)C(=CCC4[C@@]5(C)CC[C@H](O[C@H]6O[C@H](C(=O)O)[C@@H](O)[C@H](O[C@@H]7O[C@H](CO)[C@H](O)[C@H](O)[C@H]7O)[C@H]6O)C(C)(C)C5CC[C@]43C)[C@@H]2C1` (some centres not stated), the Potency result was “inactive”.

For `C=C(C)[C@H]1CC[C@]2(C(=O)O)CC[C@]3(C)C(CCC4[C@@]5(C)CCC(=O)C(C)(C)C5CC[C@]43C)C12` (some centres not stated), the Potency result is “inactive”.
